Hits are enriched below; roughly 2.3% of the tested compounds scored in any of these assays.
CHO-K1 Ca PAM – nonselective calcium activators in parental CHO-K1 cells, primary screen, counter-screen for M1 PAM project, cell-based, Fluo-8 calcium fluorescence, full deck, 1536-well. ATP EC20; 0% at ATP EC20, 100% at ATP max. activation, % at 3 µM. hit rate 0.02% among 360,000;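 active = activation above the run cutoff, the mean activation of all test compounds plus 3 SD, cut at about 40% in these data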;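 note: peak over basal fluorescence ratio in a 140 s read after ATP addition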
CHO-K1 Ca antag – nonselective inhibitor or artifact in parental CHO-K1 cells; hit rate 0.6% among 360,000; ATP-induced calcium, Fluo-8 fluorescence; AID 602250; inhibition, % at 3 µM;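 active = inhibition above a per-plate cutoff, the plate's mean sample inhibition plus 3 SD, cut at about 24% in these data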
CHO-K1 Ca ag – counter-screen for M1 agonists: effect in parental CHO-K1 cells. Fluo-8 calcium fluorescence; scaled to maximal ATP response, vehicle zero. activation, % at 3 µM. hit rate 0.48% among 360,000; in the data active = activation above about 15%;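 note: untransfected CHO-K1 host cells lacking M1 receptor as counterscreen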
M1 antag – human M1 muscarinic receptor antagonists, primary screen, CHO-K1 cells, Fluo-8 calcium fluorescence, 1536-well; Muscarinic acetylcholine receptor M1 (Homo sapiens), P11229; CHO-K1 hM1, ACh EC80 antagonist; inhibition, % at 3 µM; hit rate 1.3% among 360,000; AID 588852, 2011;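 active = percent inhibition above its own plate's cutoff, namely the mean of that plate's compound wells plus 3 SD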;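 note: peak over basal fluorescence ratio during 140 s after agonist addition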
Target sequence (P11229 whole entry, looked up): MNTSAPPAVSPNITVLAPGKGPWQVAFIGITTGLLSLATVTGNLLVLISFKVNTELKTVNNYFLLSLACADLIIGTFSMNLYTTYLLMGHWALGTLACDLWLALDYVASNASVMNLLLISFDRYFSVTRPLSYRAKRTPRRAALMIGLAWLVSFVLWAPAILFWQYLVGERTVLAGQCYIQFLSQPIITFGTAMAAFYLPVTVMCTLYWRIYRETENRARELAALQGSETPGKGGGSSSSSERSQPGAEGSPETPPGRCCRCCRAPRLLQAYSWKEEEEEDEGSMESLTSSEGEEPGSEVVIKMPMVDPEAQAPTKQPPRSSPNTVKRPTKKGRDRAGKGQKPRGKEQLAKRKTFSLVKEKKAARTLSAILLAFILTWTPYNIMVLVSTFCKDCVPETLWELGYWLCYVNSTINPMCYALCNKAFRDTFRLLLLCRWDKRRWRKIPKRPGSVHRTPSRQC
CHRM1 agonist – human M1 muscarinic receptor agonists, primary screen, Fluo-8 calcium fluorescence, CHO-K1 cells, HTS; CHO-K1 hM1, agonist mode; 0% DMSO, 100% acetylcholine EC100; activation, % at 3 µM; Muscarinic acetylcholine receptor M1 (Homo sapiens), P11229; hit rate 0.33% among 360,000;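 active = activation above the run's mean compound activation plus 3 SD, cut at about 16% in these data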;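 note: peak over basal fluorescence ratio within a 140 s kinetic read after compound addition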
M1 PAM – human M1 muscarinic receptor positive allosteric modulators, primary screen, CHO-K1 cells, Fluo-8 calcium fluorescence, 1536-well. Muscarinic acetylcholine receptor M1 (Homo sapiens), P11229. CHO-K1 hM1, ACh EC20; 0% = ACh EC20, 100% = maximal ACh. activation, % at 3 µM. hit rate 0.088% among 360,000. AID 588819, 2011; in the data active = activation above about 19%, passing the limit was not always enough
Large screens that a line does not name were inactive; ! = not active in a repeat.

O=C(NC1CCCC1)C(c1ccccc1)N(Cc1cccnc1)C(=O)Cc1cccs1 (stereo not drawn)	none
O=C(O)c1ccccc1-c1ccc(/C=C/c2cc(C(F)(F)F)[nH]c(=O)n2)o1	CHO-K1 Ca ag 26
Cc1ccc(CC(NC(=O)c2ccccc2)C(=O)NC(Cc2ccccc2)C(=O)O)cc1 (stereo not drawn)	none
CC(C)NC(=O)N1CCN(c2ccncc2S(=O)(=O)N2CCOCC2)CC1	none
CN1CCc2c(c3ccccc3n2Cc2ccccc2)C1	M1 antag 66!
CN(C)CCNC(=O)c1ccc(COc2ccc(Cl)cc2Cl)cc1	M1 antag 31
CCCCN(C)CCCNC(=O)c1cn(CC)c2ccc(S(=O)(=O)N3CCc4ccccc4C3)cc2c1=O	M1 antag 43
COc1cccc(NC(=O)N2CCC(NC(=O)C3CCCCC3)CC2)c1	M1 PAM 28
CN(Cc1ccc(C(C)(C)C)cc1)C(=O)C1CCN(C(=O)Nc2ccccc2)CC1	none
COc1ccc(CCNC(=O)CCC(=O)NC2CCCC(C)C2C)cc1OC (stereo not drawn)	CHO-K1 Ca antag 29
COc1ccc(N2CCN(c3oc(-c4ccc(OC)c(OC)c4)nc3C#N)CC2)cc1	none
CN1CCN(c2ccc(NC(=O)COc3ccccc3Cl)cc2)CC1	none
COc1cccc(/C=C2\SC(=S)N(CCCC(=O)N3CCCCC3CCO)C2=O)c1 (stereo not drawn)	CHO-K1 Ca ag 15
Cc1ccc(-c2nc(CSCC(=O)N3CCN(c4ccccn4)CC3)c(C)o2)cc1	M1 antag 33
Cn1c(=O)c(NC2CCCCC2)c2c3c(cccc31)C(=O)c1ccccc1-2	CHO-K1 Ca ag 16
Cc1ccc(/C=N/NC(=O)c2ccc3ccccc3c2)s1	CHO-K1 Ca antag 25
CC(=O)Nc1ccc(S(=O)(=O)N2CCN(c3nc4ccccc4n3CC(C)C)CC2)cc1	none
COc1ccc2[nH]c3c(=O)n(N)c(=O)[nH]c3c2c1	none
CC(=O)Oc1ccc2c(c1)O/C(=C\c1ccncc1)C2=O	CHO-K1 Ca ag 18
COc1ccc(-c2c(-c3cc(OC)cc(OC)c3)n(C)c3ccc(Br)cc23)cc1	none
O=C(CCCCl)N1CCc2[nH]c3ccccc3c2C1	CHRM1 agonist 24
Cc1cc(C)c(S(=O)(=O)NCc2nc3nc(C)cc(C)n3n2)c(C)c1	none
COc1cc(C(=O)OCC(=O)Nc2ccccc2C(=O)NC2CC2)c([N+](=O)[O-])cc1OC	none
CCOC(=O)c1c(C)[nH]c(C(=O)CN2C(=O)NC(C)(C)C2=O)c1C	none
O=C1NC[C@H](CCCCN2C[C@H](Cc3ccccc3)N(CC3CCCCC3)C(=O)C2=O)N(CCC2CCCCC2)C1=O	none (no result: M1 antag, CHRM1 agonist, M1 PAM)
CC(C)CN(CC(C)C)C(=O)Nc1cccc([N+](=O)[O-])c1	CHO-K1 Ca ag 15
CCC1Oc2ccccc2N(CC(=O)Nc2ccccc2OC)C1=O (stereo not drawn)	CHO-K1 Ca antag 24
O=C(N/N=C/c1cccnc1)c1ccc(CN2c3cccc4cccc(c34)S2(=O)=O)cc1	none
CCOC(=O)Cc1c(C)[nH]c(=S)[nH]c1=O	none
O=C(C1CCC(CNS(=O)(=O)c2cccs2)CC1)N1CCN(c2ccc(Cl)cc2)CC1 (stereo not drawn)	CHO-K1 Ca ag 15.9
COc1ccc(CNC(=O)N[C@H](C(=O)O)C(C)C)cc1OC	none
O=C(C1CC1)N1CCN(Cc2ccccc2)CC1	none
C[C@@H]1CCCCO[C@H](CN(C)C(=O)Cc2ccccc2)[C@@H](C)CN([C@H](C)CO)C(=O)c2cc(N(C)C)ccc2O1	none
CC1N(C(=O)N2CCOCC2)CCN1S(=O)(=O)c1cccc(C(F)(F)F)c1 (stereo not drawn)	none
COc1cc(-c2noc(C)c2-c2ccc(N(C)C)nc2)cc(OC)c1OC	CHO-K1 Ca ag 32, CHRM1 agonist 34
Cc1ccc(-c2cc(C(=O)N3CCN(c4ccccc4O)CC3)c3ccccc3n2)o1	M1 antag 42
CCOC(=O)C1CCN(CCCSc2ccc(Cl)cc2)CC1	M1 antag 28
O=C(c1ccc(COc2ccc3ccccc3c2)o1)N1N=C(C(F)F)CC1(O)C(F)F (stereo not drawn)	M1 antag 56
COc1ccccc1-c1nc(-c2ccc(C)nc2OC)no1	CHO-K1 Ca antag 26
CC(C)CCN1CCN(CC(c2ccccc2)c2ccccc2)CC1CCO (stereo not drawn)	M1 antag 35
CN1CCN(C2=Cc3ccccc3Sc3cc(F)c(F)cc32)CC1	M1 antag 70
CSc1cccc(NC(=O)CN(C)S(=O)(=O)c2cnc[nH]2)c1	none
CN1CCN(CCNC(=O)c2ccc3nc(-c4ccc(F)cc4)c(-c4ccc(F)cc4)nc3c2)CC1	M1 antag 45
CCOc1ccc(Cl)cc1CNCCCSc1ncccn1	CHO-K1 Ca ag 19
COc1cccc(C(=O)C[n+]2ccccc2/C=N/O)c1	M1 antag 27
COCCn1cnnc1SCC(=O)Nc1cccc(S(=O)(=O)N(C)c2ccccc2)c1	none
COc1cccc(CNC(=O)C2(C)CCCCN2C)c1 (stereo not drawn)	none
Cc1ccc2c(c1)nnn2C1CCN(S(=O)(=O)c2cccc(S(=O)(=O)N(C)C)c2)CC1	M1 antag 37
O=C(Nc1cccc(F)c1)C1CCCN(S(=O)(=O)c2cnc[nH]2)C1 (stereo not drawn)	none
S=C(Nc1ccccc1)Nc1ccc(OCc2ccccc2)cc1	CHO-K1 Ca antag 26.2
Cn1c(CCN2CCCCC2)nc2cc(NC(=O)COc3ccc(Cl)cc3)ccc21	none
COc1ccc(-c2cc(C(=O)N3CCN(c4ncccn4)CC3)c3ccccc3n2)cc1OC	none
CC(C)C[C@H]1CN([C@@H](Cc2ccccc2)CN2CCC[C@@H]2CN2C(=O)C(=O)NC[C@@H]2Cc2ccc(O)cc2)C(=O)C(=O)N1CC1CCCCC1	CHO-K1 Ca antag 30.2
CCCCCCCCCCCCCCCC[n+]1cccc(C(=O)N(CC)CC)c1	M1 antag 57
Cc1c(CCOC(=O)C23CC4CC(CC(C)(C4)C2)C3)sc[n+]1Cc1ccccc1	M1 antag 100
CCC(C)N1CCN(S(=O)(=O)c2ccc3ccccc3c2)CC1 (stereo not drawn)	none
O=C(Nc1ccccc1)c1ccccc1OCC(O)CN1C(=O)c2ccccc2S1(=O)=O (stereo not drawn)	M1 antag 50
O=C(c1cc(COc2cccc3cnccc23)on1)N1CCCC(CCCO)C1 (stereo not drawn)	CHO-K1 Ca ag 21.9, M1 antag 47.6

Bioassay records deposited in PubChem by The Scripps Research Institute Molecular Screening Center.
